# Test results from the supplement of paper PMC10338343.
# ± gives the standard deviation. The full ranking holds about 5,500 sequences; the median of “pre-steady-state target cleavage rate” is about 0.1, and the highest 2% start at about 0.64. What follows is part of a selection rich in the highest values, with near analogues and random picks from the rest.
# Tested on: MIWI (PIWIL1) piRISC loaded with piRNA #2 (30 nt)
# Experiment: pre-steady-state target cleavage rate (min^-1); MIWI and MILI are mouse PIWI proteins and EfPiwi is from a freshwater sponge; tags in brackets are library labels; higher = faster piRNA-guided slicing of the target
# Details: guide: piRNA #2 5'p-UUAGGUAACCCAGUAGAUCCAGAGGAAUUC; auxiliary factor: 500 nM mouse GTSF1
# Procedure, shortened: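 Cleave-'n-Seq: 1 nM active affinity-purified piRISC with one synthetic guide and 0.1 nM transcribed, DNA-blocked target RNA library were mixed, with or without 500 nM GTSF1 partner protein, in HEPES–potassium acetate buffer at 33 °C for 0–8 or 0–960 min. Uncleaved targets were sequenced and normalised to depth and to weakly complementary targets, three trials were pooled, and k3 was capped at 0.0001 min^-1. The pre-steady-state cleavage rate was fitted […].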
row,Sequence,pre-steady-state target cleavage rate
1,CUAUUCCUCUGGAUCUACUGGGUUAGCCUAA,0.51 ± 0.063
2,CUAUUCCUCUGGAUCUACUGGUGUUACCUAA,0.00505 ± 0.0032
3,CAAUUCCUCAGGAUCUACUGGGUUACCUUA,0.604 ± 0.075
4,CUUAUCCUCUGGAUCUACUGGGUUAUCCUAA,0.413 ± 0.057
5,CAAUUCCUCUGGAUUCUACUGGGUUACCUAA,0.473 ± 0.059
6,CUUUUCCUCUGGAUCUACUGGGUUACAUAA,0.738 ± 0.042
7,CUUUUCCUCUCGAUCUACUGGCUUACCUAA,0.201 ± 0.016
8,CUUUUCCUCUGGAACUAGUGGGUUACCUAA,0.204 ± 0.025
9,CAAUUCCUCUGGAUCUACUGGGUUAGCCUAA,0.651 ± 0.079
10,CAAAAGCUCUGGAUCUACUGGGUUACCUAA,0.105 ± 0.025
11,CAAUUCCUCUGGAACUACUGGGUUUCCUAA,0.348 ± 0.1
12,CUAUUCCACUGGAUCUACUGGGUUACCUAA,0.588 ± 0.061
13,CUUAACCUCUGGAUCUUCUGGGUUUCCUAA,0.042 ± 0.0092
14,CUUAACCUCUGAAUCUACUGGGUUACCUAA,0.158 ± 0.019
15,CUUUUCCUCUGGAUCUACUGCGUUAGCUAA,0.142 ± 0.048
16,CUAUUCCUCUGCUUCUACUGGGUUACCUAA,0.516 ± 0.04
17,CAAUUCCUGACGAUCUACUGGGUUACCUAA,0.212 ± 0.034
18,CAAUUCCUCUGGUUCUACUGGGUUACCUAA,0.868 ± 0.05
19,CUAAUCCUCAGGAUCUACUGGGUUACCUAA,0.55 ± 0.055
20,CAAUUCCUCAGGAUCUUCUGGGUUACCUAA,0.485 ± 0.058
21,CAAUUCCUCUGGAACUACUGGGUUACGUAA,0.517 ± 0.048

row,Sequence,pre-steady-state target cleavage rate
1,GUAUUCCUCUCGAUCUACUGGGUUACCUAA,0.193 ± 0.044
2,CUAUUCCUCUCGAUCAACUGGGUUACCUAA,0.637 ± 0.047
3,CUUAAGGAGUGGAUCAACUGGGUUACGUAA,0.053 ± 0.014
4,CUUAAGGACAGGUUCUACUGGGUUACCUAA,0.0257 ± 0.017
5,GAAUUCCUCUCGAUGUACUGGGUUACCUAA,0.645 ± 0.052
6,CUUAAGGUCUGGAUCUACUGGGUUACCAUA,0.203 ± 0.029
7,CUUAAGGACUGGAUCUUCUGGGUUACCUAA,0.0593 ± 0.037
8,GAAUACCUCUGGAUGUACUGGGUUACCUAA,0.251 ± 0.044
9,GAAUUCCUCUGGAUCUACUGGGAUACCAAA,0.192 ± 0.06
10,CUUAUCCACUGCAUCUACUGGGUUACCUAA,0.314 ± 0.018
11,CAAUUCCUCUGGAUCUACUGGGAUACCUUA,0.219 ± 0.046
12,CUAUUCCUCCGGAUCUACUGGGUUACCUAA,0.697 ± 0.12
13,CAAUUCCUCUGGAUCUAGACCCAAUGGAUA [g14:g29:cont:t1A],< 0.0001
14,CUUAACCUCAGGAUCUAGUGGGUUACCUAA,0.128 ± 0.017
15,CUUAUCCUCUGGUUCUACUGCGUUACCUAA,0.455 ± 0.04
16,CUUUUCCUCUGGAUCUACUGGGUUACGUUA,0.374 ± 0.044
17,CAAUUCCUCUGGAUGUACUGGGUUACCUAA,0.578 ± 0.054
18,GAAUUCCUCUCGAUCUACUGGGUUUCCUAA,0.524 ± 0.06
19,CUUAAGGACUGGAUCUACUGGGUUACCAUAA,0.051 ± 0.039
20,CAAUUCCUCUCGAUGUACUGGGUUACCUAA,0.672 ± 0.056
21,CUAAACCUCUGGAUCUACUGGGUUACCUAA,0.266 ± 0.04

row,Sequence,pre-steady-state target cleavage rate
1,GAAUUCCUCUGGAUCUACUGUGGUUACCUAA,0.00388 ± 0.0038
2,CUUUUCCUCUGGAUCUACUGGGUUACGUAA,0.664 ± 0.034
3,CAAAUCCUCUCGAUCUACUGGGUUACCUAA,0.641 ± 0.05
4,CUUUUCCUCUUGAUCUACUGGGUUACCUAA,0.705 ± 0.039
5,CUUAUCCUGUGGAUCUACUGGGUUACCUAA,0.443 ± 0.056
6,CUUAUCCUCUGGAUCUACUGGGAUUCCUAA,0.103 ± 0.04
7,GAAUUCCUCUGGAUCUACUGGGUUUCCUAA,0.27 ± 0.047
8,CUUAUCCUCUGGAUCUACUGGGUUACCUAA [g2:g26:cont:t1A],0.414 ± 0.063
9,CUUUUCCUCUGGAUCUACUGCGUUACCUAA,0.527 ± 0.057
10,CAAUUCCUCUAGGAUCUACUGGGUUACCUAA,0.434 ± 0.048
11,CAAUACCUCUGGAUCUACUGGGUUACCUAA,0.395 ± 0.06
12,CAAUUCCUCUCGGAUCUACUGGGUUACCUAA,0.506 ± 0.065
13,GUAUACCUCUGGAUCUACUGGGUUACCUAA,0.642 ± 0.23
14,CUUAACCUCUGGUUCUACUGGCUUACCUAA,0.112 ± 0.014
15,GAAUUCCUCUGGAUCUACUGAGUUACCUAA,0.67 ± 0.046
16,CUAUUCCUCUAGGAUCUACUGGGUUACCUAA,0.278 ± 0.041
17,GAAUUGCUCUGGAUCUACUGGCUUACCUAA,0.0382 ± 0.014
18,CUUUUCCUCUGCAUCUACUGGGAUACCUAA,0.128 ± 0.018
19,CUUUUCCUCUGGAUCUACGGGUUACCUAA,0.0476 ± 0.0059
20,GAAUUCCUCUGGAUUCUACUGGGUUACCUAA,0.224 ± 0.036
21,GUAUUCCUCUGGAUCUACUGGGUUACGUAA,0.377 ± 0.057

row,Sequence,pre-steady-state target cleavage rate
1,GAAUACCUCUGGAUCUACUGCGUUACCUAA,0.456 ± 0.04
2,CAAUUCCUCUCCAUCUACUGGGUUACCUAA,0.829 ± 0.057
3,GAAUUCCUCUCGAUCUACUGGGUUAGCUAA,0.237 ± 0.052
4,CUAUUCCUCUGGAUCUACUGGGUUACGUUA,0.401 ± 0.055
5,CUAUUCCUCUGGGAUCUACUGGGUUACCUAA,0.514 ± 0.042
6,CUAUUCCACUGGAUCUACUGCGUUACCUAA,0.542 ± 0.056
7,CUUAUCCUCUCGAUGUACUGGGUUACCUAA,0.498 ± 0.03
8,GAAUUCCUCACGAUCUACUGGGUUACCUAA,0.697 ± 0.051
9,CUUAAGGUGACGAUCUACUGGGUUACCUAA,0.0052 ± 0.0036
10,GAAUUCCUCUGCUUCUACUGGGUUACCUAA,0.48 ± 0.04
11,CAAUUCCACUGGAUCUACUGGGUUACCAAA,0.456 ± 0.083
12,CUAUUCCUCUGGAUCUUCUGGGUUACCUAA,0.412 ± 0.054
13,GAAUUCCUCUGCAACUACUGGGUUACCUAA,0.413 ± 0.048
14,CUUAAGGAGACCUAGUUCUGGGAUACCUAA,< 0.0001
15,CUUUUUCCUCUGGAUCUACUGGGUUACCUAA,0.308 ± 0.046
16,CUUAAGCUGUGGAUCUACUGGGUUUCCUAA,0.0403 ± 0.019
17,CUUAUCCUCUGGAUCUACAGGGUUUCCUAA,0.119 ± 0.02
18,CUUUUCCUCUGGAUAUACUGGGUUACCUAA,0.628 ± 0.04
